Assay results published in PubChem BioAssay AID1619 (SRMLSC, 2009).
Among all 220,000 compounds or so, about 830 (0.38%) were called active.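 Rule for the calls: active = compound inhibiting the enzyme by more than half at any dose during confirmatory dose-response retesting; inconclusive = strong single-dose inhibitors picked by rank but not retested; inactive = the rest.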 Not all results are given here. Entries with a potency or affinity are not part of this list.

target: Leucine aminopeptidase (Plasmodium falciparum (isolate 3D7)) (UniProt Q8IL11); assay: P. falciparum M17LAP inhibitors, primary screen, biochemical, fluorogenic H-Leu-NHMec substrate, 1536-well (AID 1619); details: recombinant M17LAP, H-Leu-NHMec fluorogenic kinetic assay; at 30 µM; active compounds read high;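 note: plate controls were full reaction with DMSO carrier for no effect and no enzyme background for full effect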
Sequence (Q8IL11 whole entry, looked up): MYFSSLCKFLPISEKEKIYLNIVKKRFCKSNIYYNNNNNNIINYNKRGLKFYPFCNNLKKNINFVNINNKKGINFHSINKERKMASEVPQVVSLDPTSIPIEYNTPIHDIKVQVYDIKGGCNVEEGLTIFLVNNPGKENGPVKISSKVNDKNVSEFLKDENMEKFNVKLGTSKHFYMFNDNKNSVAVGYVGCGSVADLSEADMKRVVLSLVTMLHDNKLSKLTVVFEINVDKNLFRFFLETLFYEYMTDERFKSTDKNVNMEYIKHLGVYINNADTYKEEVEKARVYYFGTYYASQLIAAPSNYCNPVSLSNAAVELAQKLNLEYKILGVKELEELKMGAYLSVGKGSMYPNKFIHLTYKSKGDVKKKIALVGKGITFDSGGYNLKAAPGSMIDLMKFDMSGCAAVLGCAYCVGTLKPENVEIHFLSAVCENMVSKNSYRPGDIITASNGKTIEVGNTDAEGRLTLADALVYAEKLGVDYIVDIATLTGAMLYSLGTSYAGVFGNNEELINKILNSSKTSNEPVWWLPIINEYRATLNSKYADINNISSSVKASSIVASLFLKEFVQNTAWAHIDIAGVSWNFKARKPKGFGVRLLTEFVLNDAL

inhibition, inactive:
Cc1nn(-c2ccccc2)c(Cl)c1/C=C(\C#N)C(=O)NC(C)C 0.39%
COCc1cc(C)nc(N/N=C/c2ccc(Cl)c(Cl)c2)c1C#N -7.61%
O=[N+]([O-])c1ccc(Nc2c3ccccc3nc3ccccc23)cc1 -29.4%
Cc1ccc(NC(=O)CN2C(=O)N/C(=C\c3cccnc3)C2=O)cc1 2.33%
Cc1ccc(Cn2c(SCc3cccnc3)nc3c2c(=O)n(C)c(=O)n3C)cc1 5.09%
CC(=O)Nc1ccc(NC(=O)CN(c2cccc(C)c2)S(C)(=O)=O)cc1 1.19%
CCc1cccc(NC(=O)CCc2nc(-c3cccs3)no2)c1 17.6%
CCNC(=S)Nc1ccc(Cl)c([N+](=O)[O-])c1 -6.59%
NC(=O)CC(NC(=O)Cc1ccc(Br)cc1)c1ccc(NCc2ccc(F)c(F)c2)c([N+](=O)[O-])c1 (centres undefined) -2.21%
Cc1cc(C(=O)Nc2ccc(S(=O)(=O)Nc3onc(C)c3C)cc2)c(C)o1 -21.9%
Cc1noc(NS(=O)(=O)c2ccc(NC(=O)CSc3n[nH]c(-c4ccccc4)n3)cc2)c1C -60.9%
Cc1noc(NS(=O)(=O)c2ccc(N/C=C/C(=O)c3ccc(F)cc3)cc2)c1C 20.6%
Cc1cc(C)nc(SCC(=O)Nc2ccc(S(=O)(=O)Nc3onc(C)c3C)cc2)n1 -13.9%
Cc1noc(NS(=O)(=O)c2ccc(N/C=C/C(=O)c3ccc4c(c3)OCO4)cc2)c1C 36.4%
Cc1cc(C)c(C(=O)Nc2ccc(S(=O)(=O)Nc3onc(C)c3C)cc2)c(C)c1 -10.6%
CCSc1cnn(-c2ccccc2)c(=O)c1SCC 9.04%
Cc1ccc(C(=O)O)cc1NC(=O)C1CCCN1S(=O)(=O)c1cccc2nsnc12 (centres undefined) -2.3%
CC(=O)Nc1ccccc1OCC(=O)NC(C)c1ccc(F)cc1 (centres undefined) 7.52%
CCOC(=O)c1oc2ccccc2c1NC(=O)c1ccc(S(=O)(=O)N2CCCC2)cc1 -6.8%
S=c1[nH]nc(-c2cc(-c3ccccc3)n[nH]2)n1/N=C/c1ccc(Cl)cc1 1.35%
O=C(Nc1ccc(Cl)cc1)c1csc(-c2ccccc2)n1 -10.4%
CC(C)OC(=O)/C(C#N)=C/c1cn(C)c2ccccc12 -3.85%
CC(=O)N1CCC2(CC1)C(C#N)=C(N)Oc1n[nH]c(C)c12 8.86%
CC(=O)N1CCC2(CC1)C(C#N)=C(N)Oc1n[nH]c(C(F)(F)F)c12 -15.9%
COCc1[nH]nc2c1C1(CCSCC1)C(C#N)=C(N)O2 11.4%
Cc1ccc(SCc2[nH]nc3c2C2(C(=O)Nc4ccc(F)cc42)C(C#N)=C(N)O3)cc1 (centres undefined) 10.5%
CCCC(=O)Nc1ccc(C(=O)NN2C(=O)c3ccccc3C2=O)cc1 -2.16%
O=C(c1ccccn1)N(Cc1ccco1)C1(C(=O)NC2CCCCC2)CCCCC1 1.03%
CC1CCCCN1CC(=O)Nc1cc(S(=O)(=O)N2CCOCC2)ccc1N1CCCC1 (centres undefined) 4.92%
Cc1ccc(NC(=O)N2CCCCC2)cc1NC(=O)N1CCCCC1 -2.13%
CC1CC(CC(=O)NNc2nc(-c3ccccc3)cs2)C(=O)O1 (centres undefined) 12.5%
C/C(CC1CC(COCC(C)C)OC1=O)=N\Nc1nc(-c2ccccc2)cs1 (centres undefined) 10.7%
CC1CC(CC(=O)Nc2nc(-c3ccccc3)cs2)C(=O)O1 (centres undefined) 2.05%
CC1(C)CC(CC(=O)NNc2nc(-c3ccccc3)cs2)C(=O)O1 (centres undefined) 12.7%
O=C(CN(Cc1ccco1)S(=O)(=O)c1ccccc1)N/N=C/c1ccccc1C(=O)O 38.3%
CCOc1cc(C(=O)OCC(=O)Nc2cc(C)on2)ccc1OCC(C)C -3.97%
Cc1ccccc1NC(=O)Cn1nnc(-c2ccc(N3CCOCC3)cc2)n1 2.77%
COc1ccccc1N(CC(=O)Nc1cc(C)on1)S(=O)(=O)c1ccc(Cl)cc1 -0.47%
NC(=O)[C@@H]1CCCN1Cc1nc(-c2cccs2)no1 -3.71%
CCCCCCN1C=CC(=C/C=C(\C#N)C(=O)OCC)C=C1 -2.08%
CCCN1C=CC(=CC=C(C#N)C#N)C=C1 40.8%
C=CCN1C=C/C(=C\C=C(C#N)C#N)c2ccccc21 -9.06%
CCOC(=O)/C(C#N)=C\c1ccc(CC)s1 14.8%
CCOC(=O)/C(C#N)=C/N=c1ccc(C)cn1C 12.6%
CCOC(=O)/C(C#N)=C/C=C1/C=CC=CN1C 20%
CCOC(=O)/C(C#N)=C/C=C1\C=Cc2ccccc2N1CC 1.1%
CCOC(=O)/C(C#N)=C\N(C)C 5.6%
CCOC(=O)c1nnn(-c2nonc2-n2cccc2)c1CCl 7.36%
COC(=O)CN(c1ccccc1OC)S(=O)(=O)c1ccccc1 -2.64%
Cc1ccc(C)c(NC2=C(Cl)C(=O)OC2OC(C)C)c1 (centres undefined) -15.8%
CC(=O)N1CCC(N(C(=O)Nc2ccc(F)cc2)C2CCCC2)CC1 11%
CC(C)(C)c1ccc(C(=O)c2c[nH]c(C(=O)NCC3CCCO3)c2)cc1 (centres undefined) -3.09%
NC(=O)c1ncc(C(F)(F)F)cc1Oc1cccc(C(F)(F)F)c1 -2.19%
Cc1cc(C)nc(NC(=O)C2c3ccccc3Oc3ccccc32)n1 5.07%
CCN(CC)CCNc1nc(-c2cccs2)c(CC(=O)O)s1 0.71%
CCCc1cc(C(=O)Nc2sc(C)c(CC)c2C#N)no1 3.41%
O=C(Nc1ccc(O)cc1)c1ccc2c(c1)C(=O)N(Cc1ccco1)C2=O 13.2%
O=C1/C(=C\c2ccco2)SC(=S)N1Cc1ccccc1 21.4%
O=C(NNC(=O)c1ccccc1O)c1ccco1 20.5%
O=C(Nc1ccc(O)cc1C(=O)O)c1ccc2c(c1)C(=O)N(Cc1ccco1)C2=O -9.39%
O=C(O)c1ccc(COc2ccccc2/C=C2\NC(=O)N(Cc3ccccc3)C2=O)cc1 20.1%
O=C(CN1C(=O)S/C(=C\c2ccccc2)C1=O)NNC(=O)c1ccccc1O 9.15%
O=C(CSc1nnc(-c2ccccc2)n1Cc1ccccc1)NNC(=O)c1ccccc1O 10.4%
COC(=O)C1=C(C)N(Cc2ccccc2)C(=O)/C1=C\c1ccco1 23.3%
Cc1cccc(C(=O)NCCC(=O)Nc2nc(C)c(Cc3ccc4c(c3)OCO4)s2)c1 -0.81%
CC(C)NC(=S)N1CCN(c2ncccn2)CC1 -3.12%
COc1ccc(C(=O)NC2CCN(C(=S)Nc3ccc(C)cc3)CC2)cc1 3.35%
O=C(NC(Cc1ccccc1)C(=O)NC1CC1)OCc1ccccc1 (centres undefined) 9.99%
CCCOc1ccc(OCCSc2nnc(N)s2)cc1 -4.02%
Cc1cc(C)c(/C=N/NC(=O)c2nnn(-c3nonc3N)c2COc2ccc(F)cc2)c(C)c1 11.6%
CC(=O)Nc1nc(COc2ccccc2)cs1 -12.2%
O=[N+]([O-])c1ccc(N2CCN(S(=O)(=O)c3ccccc3)CC2)cc1NCCN1CCOCC1 -0.09%
CCOC(=O)c1cc(NC(=O)c2cccnc2)ccc1N1CCOCC1 -6.5%
Cc1ccnc(SCC(=O)N2CCCc3ccccc32)n1 -6.82%
O=S(=O)(Nc1cccc2c1CCCC2)c1cccc(C(F)(F)F)c1 -8.32%
COc1ccc([N+](=O)[O-])cc1NC(=O)Cc1ccc(Cl)cc1 8.59%
COc1cc([N+](=O)[O-])ccc1NC(=O)Cc1ccc(C)cc1 -2.2%
Cc1ccccc1NC(=O)CSc1nnc(-c2ccco2)c(-c2ccco2)n1 42.7%
CC(=O)c1ccc(NC(=O)CSc2nnc(-c3ccco3)c(-c3ccco3)n2)cc1 22.5%
Cc1cccc(NC(=O)CSc2nnc(-c3ccco3)o2)c1C 0.69%
Cc1ccc(NC(=O)CSc2nnc(-c3ccco3)c(-c3ccco3)n2)cc1 53.2%
CC1CN(Cc2nnc(-c3ccccc3)o2)CC(C)O1 (centres undefined) 3.22%
Cc1c(NC(=O)CN2C(=O)c3cccc4cccc2c34)c(=O)n(-c2ccccc2)n1C 29.2%
COc1cccc(CNC(=O)C2CCC(CNc3c(N4CCC(C)CC4)c(=O)c3=O)CC2)c1 (centres undefined) -8.13%
O=C(CCc1ccccc1)NNC(=S)Nc1ccc(F)cc1 5.08%
CC(C)(C)Sc1ccc(/C=N/O)cc1[N+](=O)[O-] -1.67%
N=C1/C(=C/c2cccs2)C(=O)N=C2SN=C(SCc3ccccc3)N12 14.2%
CC(C)CSC1=NSC2=NC(=O)/C(=C\c3cccs3)C(=N)N12 9.74%
O=C(CN1CCc2ccccc2C1)N1CCN(S(=O)(=O)c2ccccc2)CC1 7.42%
CCOc1ccc2nc(NC(=O)C(NS(=O)(=O)c3cccc4nsnc34)C(C)C)sc2c1 (centres undefined) -8.83%
CC1(C)Cc2sc3c(=O)[nH]c(=S)[nH]c3c2CO1 6.75%
CCCSc1nc2c3c(sc2c(=O)[nH]1)CC(C)(CC)OC3 (centres undefined) -0.94%
COC(=O)c1c(NC(=O)/C=C/C(=O)O)sc(C)c1-c1ccc(C)cc1 14.7%
CCOC(=O)c1c(NC(=O)/C=C/C(=O)O)sc(C)c1-c1ccc(C)c(C)c1 8.96%
